# Source: the supplement of paper PMC8728848
# The entries come from a sample that favours the strongest signals as a whole.
# What was measured:
# Assay in all cases: glycan array binding signal (z-score within array); higher = stronger binding
# Details in all cases: glycan notation: IUPAC condensed, linker removed
# [1] = biological target: Gal(b1-4)GlcNAc(b1-3)Gal(b1-4)GlcNAc(b1-3)Gal(b1-4)GlcNAc(b1-3)Gal(b1-4)GlcNAc(b1-3)Gal(b1-4)GlcNAc(b1-2)Man(a1-3)[Gal(b1-4)GlcNAc(b1-3)Gal(b1-4)GlcNAc(b1-3)Gal(b1-4)GlcNAc(b1-3)Gal(b1-4)GlcNAc(b1-3)Gal(b1-4)GlcNAc(b1-2)Man(a1-6)]Man(b1-4)GlcNAc(b1-4)GlcNAc
# Method in brief: (§1)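 The binding signal is a Z-score computed within each array. Data were drawn from 3228 arrays in the Consortium for Functional Glycomics database, restricted to those with a known protein sequence. Scores were averaged over arrays of the same protein sequence at different concentrations or buffers, and over linkers, and negative values can be taken as non-binding.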
# [2] = biological target: Gal(b1-4)GlcNAc(b1-3)Gal(b1-4)GlcNAc(b1-3)Gal(b1-4)GlcNAc(b1-3)Gal(b1-4)GlcNAc(b1-3)Gal(b1-4)GlcNAc(b1-2)[Gal(b1-4)GlcNAc(b1-3)Gal(b1-4)GlcNAc(b1-3)Gal(b1-4)GlcNAc(b1-3)Gal(b1-4)GlcNAc(b1-3)Gal(b1-4)GlcNAc(b1-6)]Man(a1-6)[Gal(b1-4)GlcNAc(b1-3)Gal(b1-4)GlcNAc(b1-3)Gal(b1-4)GlcNAc(b1-3)Gal(b1-4)GlcNAc(b1-3)Gal(b1-4)GlcNAc(b1-2)Man(a1-3)]Man(b1-4)GlcNAc(b1-4)[Fuc(a1-6)]GlcNAc
# Method in brief: as §1
# [3] = biological target: Gal(b1-4)GlcNAc(b1-3)Gal(b1-4)GlcNAc(b1-3)Gal(b1-4)GlcNAc(b1-3)Gal(b1-4)GlcNAc(b1-3)Gal(b1-4)GlcNAc(b1-3)Gal(b1-4)GlcNAc(b1-2)Man(a1-3)[Gal(b1-4)GlcNAc(b1-3)Gal(b1-4)GlcNAc(b1-3)Gal(b1-4)GlcNAc(b1-3)Gal(b1-4)GlcNAc(b1-3)Gal(b1-4)GlcNAc(b1-3)Gal(b1-4)GlcNAc(b1-2)Man(a1-6)]Man(b1-4)GlcNAc(b1-4)GlcNAc
# Method in brief: as §1
# [4] = biological target: Gal(b1-4)GlcNAc(b1-3)[Gal(b1-4)GlcNAc(b1-6)]Gal(b1-4)GlcNAc
# Method in brief: as §1
# Gal3S(b1-3)GlcNAc = biological target: Gal3S(b1-3)GlcNAc
# Method in brief: as §1
# Gal3S4S(b1-4)GlcNAc = biological target: Gal3S4S(b1-4)GlcNAc
# Method in brief: as §1
# Gal4S(b1-4)GlcNAc = biological target: Gal4S(b1-4)GlcNAc
# Method in brief: as §1
# [5] = biological target: GalNAc(b1-4)GlcNAc(b1-3)GalNAc(b1-4)GlcNAc
# Method in brief: as §1
# Glc(b1-4)Glc = biological target: Glc(b1-4)Glc
# Method in brief: as §1
# Glc(b1-6)Glc = biological target: Glc(b1-6)Glc
# Method in brief: as §1
# [6] = biological target: GlcNAc(a1-4)Gal(b1-4)GlcNAc(b1-3)Gal(b1-4)GlcNAc
# Method in brief: as §1
# [7] = biological target: GlcNAc(a1-6)Gal(b1-4)GlcNAc
# Method in brief: as §1
# [8] = biological target: GlcNAc(b1-2)[GlcNAc(b1-4)]Man(a1-3)[GlcNAc(b1-4)][GlcNAc(b1-2)Man(a1-6)]Man(b1-4)GlcNAc(b1-4)GlcNAc
# Method in brief: as §1
# [9] = biological target: GlcNAc(b1-3)Gal(b1-4)GlcNAc(b1-3)Gal(b1-4)GlcNAc(b1-3)Gal(b1-4)GlcNAc(b1-2)Man(a1-3)[GlcNAc(b1-3)Gal(b1-4)GlcNAc(b1-3)Gal(b1-4)GlcNAc(b1-3)Gal(b1-4)GlcNAc(b1-2)Man(a1-6)]Man(b1-4)GlcNAc(b1-4)[Fuc(a1-6)]GlcNAc
# Method in brief: as §1
# GlcNAc(b1-3)GalNAc = biological target: GlcNAc(b1-3)GalNAc
# Method in brief: as §1
# [10] = biological target: GlcNAc(b1-6)Gal(b1-4)GlcNAc
# Method in brief: as §1
# [11] = biological target: Neu5Ac(a2-3)Gal(b1-3)GalNAc6S
# Method in brief: as §1
# [12] = biological target: Neu5Ac(a2-3)Gal(b1-4)GlcNAc(b1-3)Gal(b1-4)GlcNAc(b1-3)[Neu5Ac(a2-3)Gal(b1-4)GlcNAc(b1-3)Gal(b1-4)GlcNAc(b1-6)]GalNAc
# Method in brief: as §1
# [13] = biological target: Neu5Ac(a2-3)Gal(b1-4)[Fuc(a1-3)]GlcNAc(b1-3)Gal
# Method in brief: as §1
# [14] = biological target: Neu5Ac(a2-3)Gal(b1-4)[Fuc(a1-3)]GlcNAc(b1-3)Gal(b1-4)[Fuc(a1-3)]GlcNAc(b1-3)Gal(b1-4)[Fuc(a1-3)]GlcNAc
# Method in brief: as §1
# [15] = biological target: Neu5Ac(a2-3)Gal(b1-4)[Fuc(a1-3)]GlcNAc(b1-3)GalNAc
# Method in brief: as §1
# [16] = biological target: Neu5Ac(a2-3)[GalNAc(b1-4)]Gal(b1-4)Glc
# Method in brief: as §1
# Neu5Ac(a2-6)Gal = biological target: Neu5Ac(a2-6)Gal
# Method in brief: as §1
# Neu5Ac(a2-6)GalNAc = biological target: Neu5Ac(a2-6)GalNAc
# Method in brief: as §1
# [17] = biological target: Neu5Ac(a2-6)GalNAc(b1-4)GlcNAc
# Method in brief: as §1
# Neu5Ac(b2-6)GalNAc = biological target: Neu5Ac(b2-6)GalNAc
# Method in brief: as §1
binder,measurement,setting,value
"ECL (Erythrina cristagalli), Q6YD91 (protein) VETISFSFSEFEPGNNDLTLQGAAIITQSGVLQLTKINQNGMPAWDSTGRTLYTKPVHIWDMTTGTVASFETRFSFSIEQPYTRPLPADGLVFFMGPTKSKPAQGYGYLGVFNNSKQDNSYQTLAVEFDTFSNPWDPPQVPHIGIDVNSIRSIKTQPFQLDNGQVANVVIKYDASSKILLAVLVYPSSGAIYTIAEIVDVKQVLPEWVDVGLSGATGAQRDAAETHDVYSWSFHASLPETND",glycan array binding signal (z-score),[1],3.35
same,glycan array binding signal (z-score),[2],5.32
same,glycan array binding signal (z-score),[3],2.02
same,glycan array binding signal (z-score),[4],3.6
same,glycan array binding signal (z-score),Gal3S(b1-3)GlcNAc,-0.33
same,glycan array binding signal (z-score),Gal3S4S(b1-4)GlcNAc,-0.359
same,glycan array binding signal (z-score),Gal4S(b1-4)GlcNAc,-0.487
same,glycan array binding signal (z-score),[5],3.31
same,glycan array binding signal (z-score),Glc(b1-4)Glc,-0.25
same,glycan array binding signal (z-score),Glc(b1-6)Glc,-0.304
same,glycan array binding signal (z-score),[6],-0.028
same,glycan array binding signal (z-score),[7],-0.358
same,glycan array binding signal (z-score),[8],-0.235
same,glycan array binding signal (z-score),[9],0.001
same,glycan array binding signal (z-score),GlcNAc(b1-3)GalNAc,-0.196
same,glycan array binding signal (z-score),[10],-0.23
same,glycan array binding signal (z-score),[11],-0.378
same,glycan array binding signal (z-score),[12],-0.038
same,glycan array binding signal (z-score),[13],-0.424
same,glycan array binding signal (z-score),[14],-0.241
same,glycan array binding signal (z-score),[15],-0.17
same,glycan array binding signal (z-score),[16],-0.505
same,glycan array binding signal (z-score),Neu5Ac(a2-6)Gal,-0.186
same,glycan array binding signal (z-score),Neu5Ac(a2-6)GalNAc,-0.481
same,glycan array binding signal (z-score),[17],-0.3
same,glycan array binding signal (z-score),Neu5Ac(b2-6)GalNAc,-0.388
